Measured values from PubChem BioAssay (NCI).
The panel holds about 83,000 compounds, 20% with a hit somewhere; the sample as a whole holds those more often.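 Cells were grown in 96-well plates and exposed to the test compound at a single concentration for 48 hours; results are reported as percent growth, with values below 10 considered active.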 A number with no mark means an inactive call. Calls of active or inactive are those of the source.

Tested on: SNB-19 CNS
Assay: NCI-60 one-dose screen, 48 h (100 = growth as untreated, 0 = no growth, -100 = all killed)
Details: 10 µM
Protocol: Growth inhibition of the SNB-19 human tumor cell line is measured as a screen for anti-cancer activity. Cells are grown in 96 well plates and exposed to the test compound for 48 hours. Compounds are tested at a single concentration, which is 10^-5 M for most compounds. The reported endpoint is percent growth (GI% or GIPRCNT), where numbers from 0 - 100% represent growth inhibition, and numbers from -100% - 0 represent cell death. For example, a value of 40 represents 60% growth inhibition. A value of 0 means no net growth occurred over the course of the experiment. A value of -40 indicates 40% of cells at the beginning of the experiment died by the end of the experiment. A value of -100 means all cells are dead at the end of the experiment.
NCI-60 Human Tumor Cell Lines Screen was performed using the standard one-dose NCI protocol, which is described in more detail at https://dtp.cancer.gov/discovery_development/nci-60/default.htm.
Compounds with GIPRCNT values below 10 were considered active. Activity score was based on GIPRCNT using the following formula: […]
Score is 0 for GIPRCNT values of 100 or above, 50 for GIPRCNT values of 0, and 100 for GIPRCNT values of -100.

How did the growth turn out when CCOP(=O)(CC(F)(F)C(F)(F)F)OCC was run?
Its growth is 95.7%.

For COc1cc2cc(C(=O)N3C[C@@H](CCl)c4c3cc(OC(=O)N3CCN(C(=O)CCC(=O)N5CCN(C)CC5)[C@@H]5CSSC[C@@H]53)c3ccccc43)[nH]c2c(OC)c1OC, which growth is on record?
Its growth is -50.2% (active).

How did the growth turn out when CN(C)CCc1cn(C2CCC2)c2cccc(O)c12 was run?
The growth was 87%.

Which growth does the source give for C[C@H]1[C@H](OC(=O)CCC(=O)Nc2cnccn2)O[C@@H]2OC3(C)CC[C@H]4[C@H](C)CC[C@@H]1[C@@]24OO3 here?
The growth was 56.3%.

How did the growth turn out when O=C(/C=C/c1ccc(Cl)cc1)c1nc2ccccc2n1Cc1ccc(F)cc1 was run?
The growth was 25%.

With C[C@H]1[C@H](OC(=O)CCC(=O)N(CCCc2cn(-c3ccc([N+](=O)[O-])cc3)nn2)CCNc2ccnc3cc(Cl)ccc23)O[C@@H]2OC3(C)CC[C@H]4[C@H](C)CC[C@@H]1[C@@]24OO3 as the molecule, how does the growth read?
The growth was 67%.

O=C([Se]C1C=CCCC1)c1ccc(C(=O)[Se]C2C=CCCC2)s1 (stereo not given) was tested. Which growth did it give?
Its growth is -93.8% (active).

How did the growth turn out when Cc1ccc2[nH]c(=S)n(-c3ccc(F)cc3)c(=O)c2c1 was run?
Its growth is 90.3%.

Which growth does the source give for CC1=C(C=O)C2=C(C)C3(CC3)[C@@](C)(O)C(=O)C2=C1 here?
Its growth is 54.5%.

How did the growth turn out when C[C@H]1[C@@H](CC(=O)N[C@@H](Cc2coc3ccccc23)B(O)O)O[C@@H]2OC3(C)CC[C@H]4[C@H](C)CC[C@@H]1[C@@]24OO3 was run?
Its growth is 26%.

For Cc1c2oc3c(C)ccc(C(=O)N[C@@H]4C(=O)N[C@H](C(C)C)C(=O)N5CCC[C@H]5C(=O)N(C)CC(=O)N(C)[C@@H](C(C)C)C(=O)OC4C)c3nc-2c(C(=O)N[C@@H]2C(=O)N[C@H](C(C)C)C(=O)N3CC(=O)C[C@H]3C(=O)N(C)CC(=O)N(C)[C@@H](C(C)C)C(=O)OC2C)c(N)c1=O (stereo not given in full), which growth is on record?
Its growth is 4.37% (active).

Which growth does the source give for O=C(NC([Se])=NC1CCCCC1)c1ccccc1 here?
Its growth is 24.6%.

How did the growth turn out when O=C(/C=C/c1ccc(Br)cc1)c1nc2ccccc2n1Cc1ccc(Br)cc1 was run?
The growth was -66.9% (active).

With O=C(NCCCCC(c1ccc(F)cc1)c1ccc(F)cc1)Nc1ccc([N+](=O)[O-])c(C(F)(F)F)c1 as the molecule, how does the growth read?
The growth was 17.1%.

CC12CCC3(CCC(=O)NCCCNc4ccnc5cc(Cl)ccc45)[C@@](C)(OO[C@]3(C)O1)O2 was tested. Which growth did it give?
Its growth is 7.99% (active).

COC(=O)C[C@](O)(CCCC(C)C)C(=O)O[C@H]1C(OC)=C[C@@]23CCCN2CCc2cc4c(cc2[C@@H]13)OCO4 was tested. Which growth did it give?
The growth was -27.7% (active).

With C=CCN=C([Se])NC(=O)c1ccc2c(c1)OCO2 as the molecule, how does the growth read?
Its growth is 39.2%.

For O=C(/C=C/c1cccc(Br)c1)c1nc2ccccc2n1Cc1ccc(Br)cc1, which growth is on record?
The growth was -67% (active).

Which growth does the source give for CC12OOC(C)(OO1)C2CCC(=O)OCCNc1ccnc2cc(Cl)ccc12 (stereo not given) here?
The growth was 97.6%.

How did the growth turn out when CC1=C(COCCOC(=O)c2ccc(S(=O)(=O)F)cc2)C2=C(C)C3(CC3)[C@@](C)(O)C(=O)C2=C1 was run?
The growth was -10.6% (active).

Which growth does the source give for CC[C@]12C=CCN3CC[C@@]4(c5ccc(OC)cc5N(C)[C@H]4[C@@](O)(C(=O)OC)[C@@H]1OC(=O)CCC[P+](c1ccc(C)cc1)(c1ccc(C)cc1)c1ccc(C)cc1)[C@@H]32 here?
Its growth is -97.3% (active).

How did the growth turn out when CC[C@]12C=CCN3CC[C@@]4(c5ccc(OC)cc5N(C)[C@H]4[C@@](O)(C(=O)OC)[C@@H]1OC(=O)CCC[P+](c1ccc(F)cc1)(c1ccc(F)cc1)c1ccc(F)cc1)[C@@H]32 was run?
Its growth is 13.8%.

COc1cc2cc(C(=O)N3C[C@@H](CCl)c4c3cc(OC(=O)N3CCN(C)[C@@H]5CSSC[C@H]53)c3ccccc43)[nH]c2c(OC)c1OC was tested. Which growth did it give?
Its growth is -15.4% (active).

C#CCCCN(CCNc1ccnc2cc(Cl)ccc12)C(=O)CCC(=O)O[C@@H]1O[C@@H]2OC3(C)CC[C@H]4[C@H](C)CC[C@@H]([C@H]1C)[C@@]24OO3 was tested. Which growth did it give?
The growth was 56.5%.

With CCOC(=O)C1=C(Nc2ccccc2)C(=O)OC12C(=O)Nc1ccccc12 (stereo not given) as the molecule, how does the growth read?
The growth was 96.4%.

For C[C@H]1[C@H](OC(=O)CCC(=O)N(CCCc2cn(-c3ccc(CN4CCOCC4)cc3)nn2)CCNc2ccnc3cc(Cl)ccc23)O[C@@H]2OC3(C)CC[C@H]4[C@H](C)CC[C@@H]1[C@@]24OO3, which growth is on record?
Its growth is 50.9%.

How did the growth turn out when CC(=O)Oc1ccccc1C(=O)[Se]C(=NC(C)C)NC(C)C was run?
The growth was -88.5% (active).

C[C@H]1[C@@H](Oc2ccc(-c3cn(-c4ccnc5cc(Cl)ccc45)nn3)cc2)O[C@@H]2OC3(C)CC[C@H]4[C@H](C)CC[C@@H]1[C@@]24OO3 was tested. Which growth did it give?
The growth was 40.4%.

COP(=O)(CC(F)(F)C(F)(F)F)OC was tested. Which growth did it give?
Its growth is 101%.

How did the growth turn out when CCOP(=O)(OCC)C(NC(C)=O)C(=O)SCCN (stereo not given) was run?
The growth was 96.9%.

For CC(=O)Oc1ccccc1C(=O)NC([Se])=NC1CCCCC1, which growth is on record?
The growth was 12.3%.

How did the growth turn out when O=C(/C=C/c1ccco1)c1nc2ccccc2n1Cc1ccc(Br)cc1 was run?
Its growth is 54.4%.

Which growth does the source give for CC[C@]12C=CCN3CC[C@@]4(c5ccc(OC)cc5N(C)[C@H]4[C@@](O)(C(=O)OC)[C@@H]1OC(=O)CCCC[P+](c1ccc(OC)cc1)(c1ccc(OC)cc1)c1ccc(OC)cc1)[C@@H]32 here?
The growth was -95.7% (active).

For COc1ccc(OC)c(/C=C/C(=O)c2nc3ccccc3n2Cc2ccc(F)cc2)c1, which growth is on record?
Its growth is -38.9% (active).

How did the growth turn out when C=CC[Se]C(=O)c1ccc(C(=O)[Se]CC=C)s1 was run?
The growth was -73.1% (active).

With COC(=O)C[C@](O)(CCC(C)C)C(=O)O[C@H]1C(OC)=C[C@@]23CCCN2CCc2cc4c(cc2[C@@H]13)OCO4 as the molecule, how does the growth read?
Its growth is -28.3% (active).

With COc1ccc2cc([C@H](C)C(=O)[Se]CCC#N)ccc2c1 as the molecule, how does the growth read?
The growth was -68.7% (active).

Which growth does the source give for CC[C@]12C=CCN3CC[C@@]4(c5ccc(OC)cc5N(C)[C@H]4[C@@](O)(C(=O)OC)[C@@H]1OC(=O)CCC[P+](C1CCCCC1)(C1CCCCC1)C1CCCCC1)[C@@H]32 here?
Its growth is -60% (active).

Which growth does the source give for O=C(/C=C/c1ccco1)c1nc2ccccc2n1Cc1ccc(F)cc1 here?
The growth was 77.7%.

For COc1cc(OC)c(S(=O)(=O)N(CCCl)CCCl)cc1C(=O)/C=C/c1cc(OC)c(OC)c(OC)c1, which growth is on record?
The growth was -38.6% (active).
